# FLuc counter – counter-screen for miR-21 project: firefly luciferase inhibitors or activators | AID 588342 | P08659 | 360,000 compounds, 6.9% hits | purified FLuc, Km substrates, luminescence inhibition | Potency, µM (titrated, usually from 57.5 µM), inactives show top-dose activity change, negative = inhibition, most hits filed as inhibitors;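 also: plate controls were vehicle for no effect and reference inhibitor for full effect; nearly all actives have a fitted effect of over 55% in size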
# Target sequence (P08659 whole entry, looked up): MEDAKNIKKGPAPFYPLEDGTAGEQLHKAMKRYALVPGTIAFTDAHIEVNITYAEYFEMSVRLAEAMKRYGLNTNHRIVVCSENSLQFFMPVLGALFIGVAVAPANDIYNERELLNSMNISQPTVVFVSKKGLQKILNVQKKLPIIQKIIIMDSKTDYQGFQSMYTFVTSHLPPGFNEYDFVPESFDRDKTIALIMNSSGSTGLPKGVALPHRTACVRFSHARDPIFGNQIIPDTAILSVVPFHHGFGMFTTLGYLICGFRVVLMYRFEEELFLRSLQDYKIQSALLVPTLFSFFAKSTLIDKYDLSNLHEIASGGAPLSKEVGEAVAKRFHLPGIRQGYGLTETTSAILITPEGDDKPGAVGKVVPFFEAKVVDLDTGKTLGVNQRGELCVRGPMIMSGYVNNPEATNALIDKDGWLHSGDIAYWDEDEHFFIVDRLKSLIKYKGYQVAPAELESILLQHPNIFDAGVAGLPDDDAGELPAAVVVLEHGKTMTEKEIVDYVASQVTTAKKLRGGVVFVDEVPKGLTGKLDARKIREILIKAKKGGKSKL
#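 Purified P. pyralis luciferase, 10 nM final, with Km-level 10 uM D-luciferin and 10 uM ATP in 50 mM Tris acetate pH 7.5, 10 mM Mg acetate, 0.01% Tween-20, 0.05% BSA; 6-point qHTS titration about 60 µM downward; luminescence read.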
# NPC1 prom act – activators of NPC1 promoter | Potency, µM (top dose mostly 9.22 µM), without a hit: top-dose activation, actives largely listed as activators | Huh7 NPC1 promoter luciferase reporter, 24 h | 320,000 compounds, 2.4% hits; also: % of control where 0% means no effect; nearly all actives have a fitted effect of over 60% in size
#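 In 1536-well qHTS, Huh7 cells harboring an NPC1 promoter–luciferase construct received compound for 24 h; activation was quantified by luminescence following luciferase reagent addition.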
# SMN2 splice up – SMN2 splice variant enhancement | HEK293 SMN2-luciferase splicing reporter, luminescence, 30-36 h | Potency, µM (highest dose often 46.1 µM), without a hit: top-dose activity change, positive = activation, actives largely listed as activators | 210,000 compounds, 2.8% hits | AID 1458; also: % of control where 0% means no effect; nearly all actives have a fitted effect of over 55% in size
#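 HEK293 cells carry an SMN2 minigene-luciferase reporter in which exon 7 inclusion puts luciferase in frame. Cells were seeded at 2000 cells/well, attached for 10-12 hours, then exposed to compounds for 30-36 hours at 37C before ONE-Glo luminescence.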
# ELG1 genotox – induces genotoxicity in HEK293T cells with luciferase-tagged ELG1; HEK293T ELG1-luciferase reporter, luminescence, 16 h; Potency, µM (series often up to 46 µM), for the others: top-dose activity change, positive = activation, actives largely listed as activators; 330,000 compounds, 1.3% hits; AID 504466; also: % of control where 0% means no effect; nearly all actives have a fitted effect of over 60% in size
#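 Genotoxic stress is detected as increased luminescence from luciferase-tagged ELG1 in HEK293T cells, measured with ONE-Glo after a 16 hr treatment at 37 °C.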
# Rab9 prom act – Rab9 promoter activation | AID 485297 | Potency, µM (doses to about 9.22 µM), without a hit: at the top dose activation, negative = inhibition, usual class: activators | 320,000 compounds, 2.8% hits | Huh7 Rab9 promoter-luciferase reporter, luminescence, 24 h; also: % of control where 0% means no effect; nearly all actives have a fitted effect of over 60% in size
#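 Measured in stably transfected Huh7 cells bearing a Rab9 promoter–luciferase construct: 24 h compound treatment at 37 °C, followed by luminescence detection.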
# Starred values were filed as active, the others as inactive; ? = inconclusive; . = not tested or not shown; [ ] = another dose, or the depositor's remark. An excerpt weighted towards active compounds, which were near 7.4% of everything screened. Calls follow the shape of the dose curve; as a rule, active = well fitted curve in the direction sought with a large enough effect; inconclusive = small, poorly fitted or top-dose-only effect, or another doubt; inactive = no such curve, though single readings can be large; an effect the other way counts as inactive or inconclusive. Potency is read from the fitted curve at half-maximal effect.
SMILES,FLuc counter,NPC1 prom act,SMN2 splice up,ELG1 genotox,Rab9 prom act
CC(O)CNc1ncnc2cc(-c3ccc(F)cc3)sc12 (stereo not drawn),10.7µM*,?,.,?,?
COc1cc(Nc2cc(C)nc3ncnn23)cc(OC)c1,0.6%,-17.3%,?,23.1µM*,1.4%
c1coc(C2Nc3ccccc3-c3nc4ccccc4n32)c1 (stereo not drawn),21.3µM*,?,17.8µM*,?,?
O=C(CSc1nc(-c2ccco2)cc(C(F)(F)F)n1)NCCCN1CCOCC1,0.2%,-4.0%,-1.2%,1.6%,-6.3%
COc1ccc(-n2cc(C(=O)c3ccccc3O)cn2)cc1,0.849µM*,?,?,2.31µM*,0.501µM*
c1ccc(C2Nc3ccccc3-c3nc4ccccc4n32)cc1 (stereo not drawn),21.3µM*,3.1%,25.6%,?,5.6%
COc1ccccc1N1CCN(/N=C/C=C\c2ccco2)CC1,4.78µM*,1.12µM*,12.6µM*,?,2µM*
COCCn1c(SC(C)C(=O)NCC2CCCO2)nc2sc3c(c2c1=O)CCC3 (stereo not drawn),-0.7%,-2.3%,.,3.8%,-6.5%
Cc1ccnc(NC(=O)CCC(=O)c2cccs2)c1,0.338µM*,?,.,?,?
O=C(Nc1n[nH]c(=S)s1)c1ccc2ccccc2c1,26.9µM*,1.12µM*,.,?,0.794µM*
Cc1cc(C)c2nc3s/c(=C/c4ccccc4)c(=O)n3c2c1,?,?,-2.2%,3.2%,1.26µM*
CCOc1cccc(/C=N/NC(=S)Nc2ccccc2[N+](=O)[O-])c1O,?,4.9%,-80.7%,0.366µM*,1.5%
CCOC(=O)c1ccc(NC(=O)CC2C(=O)N(c3cccc(C)c3)C(=O)N2CCOC)cc1 (stereo not drawn),-2.9%,.,10.9%,.,.
Cc1cc(NC(=O)COc2ccccc2)ccc1Cl,26.9µM*,?,.,?,27.6%
COc1ccccc1C(=O)Nc1ccc(NC(=O)c2ccco2)cn1,6.01µM*,?,.,?,?
CSc1ccccc1OCc1cc(C(=O)N[C@H]2CCCCNC2=O)no1,10.7µM*,2.82µM*,.,?,3.55µM*
O=C(Cn1ccsc1=NC(=O)C(F)(F)F)c1ccccc1,-11.9%,?,?,15.3%,2.82µM*
O=C(NCc1cccnc1)c1cnc2n(c1=O)CCS2,-3.6%,-5.6%,-0.9%,0.1%,-1.1%
O=C(Nc1ccc(N2CCCCC2)cc1)c1ccc2c(c1)OCCO2,1.69µM*,?,-24.5%,3.0%,1.41µM*
COc1cc(C(=O)COC(=O)c2ccco2)cc(OC)c1OC,.,.,.,10.9%,.
Clc1cccc(Nc2nnc(-c3ccccc3)c3ccccc23)c1,.,.,-46.6%,.,.
O=[N+]([O-])c1ccc(NC(=S)N/C(=N/CS(=O)(=O)c2ccccc2)c2ccccc2)cc1,?,4.3%,-9.8%,?,-1.4%
CCC(C)c1ccc(Nc2ncccc2C#N)cc1 (stereo not drawn),21.3µM*,?,?,?,?
Cc1ccc(NC(=S)N2CCCC2)cc1,?,21.8%,25.0%,10.9%,28.8%
CC1(C)[C@@H]2CC[C@@](C)(C2)[C@H]1OC(=O)c1ccccc1C(=O)O,.,.,3.2%[9.22 µM],.,.
SMILES,FLuc counter,NPC1 prom act,SMN2 splice up,ELG1 genotox,Rab9 prom act
Cc1ccc(SCCC(=O)N2CCCC2)cc1,-13.6%,24.8%,-11.7%,14.6µM*,25.0%
CN1CCN(c2ccc(-c3cccc(NC(=O)COc4ccc(Cl)cc4Cl)c3)nn2)CC1,0.477µM*,?,.,0.651µM*,?
O[C@@](CCN1CCCCC1)(c1ccccc1)C1CCCCC1,.,.,-13.1%[20.6 µM],.,.
CC(C)CCN1C(=O)c2ccc(C(=O)Nc3ccccc3C(=O)O)cc2C1=O,21.3µM*,4.3%,.,3.9%,-0.3%
COc1ccc(OC)c(/C=N/NC(=O)Cc2nc3ccccc3[nH]2)c1,-1.7%,1.1%,18.3%,2.5%,10.7%
CC(=O)N1CCC2(CCN(Cc3ccc(C#N)cc3)CC2)CC1,.,.,14.6%,.,.
Cc1ccc(SCc2cn3cc(Cl)ccc3n2)cc1,13.5µM*,?,.,21.0%,?
CN(C)S(=O)(=O)Oc1cccc(C(=O)Nc2ccc(Cl)cc2)c1,3.38µM*,?,3.6%,5.2%,?
O=C(COC(=O)c1cc(-c2cccs2)nc2ccccc12)c1ccc(F)cc1,?,.,-9.4%,.,.

# Screening data: PubChem BioAssay, National Center for Advancing Translational Sciences (NCATS)
